Reference: PubChem BioAssay (EPA / NIEHS)
Several values for one entry are separate records, joined by “and”; a condition that tells them apart may be missing. Equal entries are not always repeated. Records with an inconclusive call do not appear. Some compounds were tested as several samples or in several runs, with calls that do not always agree. Activity calls are given as the source filed them. The calls were made as follows: active = hit-call score of the fitted dose curve at least 0.9, where 1 is the maximum; inconclusive = response in the unintended direction; inactive = score below 0.9.

Columns and labels:
[1] = biological target: Cellular tumor antigen p53 (Homo sapiens) (UniProt P04637); experiment: TOX21_p53_BLA_p4_ratio: Tox21 HCT-116 p53 Agonism Beta-lactamase Assay, Ratio, Phase 4 (AID 2283601)
Procedure, shortened: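 HCT-116 p53 beta-lactamase reporter cells (4000/well) preincubated 5 h, then compound (217-fold dilution of DMSO stock) for 16 h at 37C. CCF4-AM substrate added 2 h at room temperature; 460/530 nm emission ratio fitted upward versus DMSO.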

[2] = Tanguay_ZF_120hpf_MORT_legacy: (Legacy) Oregon State University Tanguay Lab 120 Hour Post-fertilization zebrafish Assay for Mortality (AID 2283633);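 as to AC50: fitted as increase in binary mortality versus DMSO negative control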
Procedure, shortened: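 Mortality endpoint from a multiplexed whole-embryo zebrafish screen. Dechorionated wild-type embryos received compound at 6 hpf and remained under static exposure at 28C until 120 hpf, with death noted as a present/absent call.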

[3] = Tanguay_ZF_120hpf_YSE_legacy: (Legacy) Oregon State University Tanguay Lab 120 Hour Post-fertilization zebrafish Assay for Yolk Sac Edema (AID 2283634)
Procedure, shortened: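 Readout: presence or absence of yolk sac edema at 120 hpf, fitted upward against DMSO controls. Exposure ran statically from 6 hpf in dechorionated embryos kept at 28C.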

[4] = Tanguay_ZF_120hpf_EYE_legacy: (Legacy) Oregon State University Tanguay Lab 120 Hour Post-fertilization zebrafish Assay for Eye Malformation (AID 2283636);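 also: binary presence or absence of eye malformation scored by brightfield in 120 hpf larvae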
Procedure, shortened: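 5D wild-type embryos, pronase-dechorionated at 4 hpf; static exposure 6–120 hpf, 28C, dark; DMSO 0.64% final; 5uM trimethyltin chloride positive control. Binary eye-defect scoring at 120 hpf; dead embryos not scored.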

[5] = Tanguay_ZF_120hpf_JAW_legacy: (Legacy) Oregon State University Tanguay Lab 120 Hour Post-fertilization zebrafish Assay for Jaw Malformation (AID 2283638)
Procedure, shortened: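 Static waterborne exposure of dechorionated wild-type (Tropical 5D) zebrafish from 6 to 120 hpf at 28C, 0.64% DMSO vehicle; 5uM trimethyltin chloride served as positive control. Jaw morphology recorded as binary at 120 hpf.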

[6] = Tanguay_ZF_120hpf_OTIC_legacy: (Legacy) Oregon State University Tanguay Lab 120 Hour Post-fertilization zebrafish Assay for Otic Vesicle Malformation (AID 2283639)
Procedure, shortened: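 Wild-type zebrafish larvae, whole-embryo exposure from early stage to 120 hpf at 28C. Binary brightfield scoring of otic vesicle morphology, fitted in the positive direction against the DMSO baseline.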

[7] = Tanguay_ZF_120hpf_SNOU_legacy: (Legacy) Oregon State University Tanguay Lab 120 Hour Post-fertilization zebrafish Assay for Snout Malformation (AID 2283637)
Procedure, shortened: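 Binary brightfield scoring of snout malformation at 120 hpf. Dechorionated 5D wild-type embryos, one per well, static exposure from 6 hpf at 28C, sealed and dark; final DMSO 0.64% (vol/vol), DMSO as baseline; 5uM trimethyltin chloride positive control.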

[8] = Tanguay_ZF_120hpf_AXIS_legacy: (Legacy) Oregon State University Tanguay Lab 120 Hour Post-fertilization zebrafish Assay for Body Axis Malformation (AID 2283635)
Procedure, shortened: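 Static 6–120 hpf chemical exposure of dechorionated wild-type 5D zebrafish, one per well at 28C; morphology endpoint scored binary at 120 hpf relative to DMSO control.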

[9] = Tanguay_ZF_120hpf_PE_legacy: (Legacy) Oregon State University Tanguay Lab 120 Hour Post-fertilization zebrafish Assay for Pericardial Edema (AID 2283640)
Procedure, shortened: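 Read-out is the presence or absence of pericardial edema at 120 hpf under brightfield, with gain of signal fitted against DMSO controls. Larvae (5D wild-type) were statically exposed at 28C with 0.64% final DMSO.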

[10] = TOX21_p53_BLA_p5_viability: Viability Assessment in the Tox21 HCT-116 p53 Agonism Beta-lactamase Assay, Phase 5 (AID 2283600)
Procedure, shortened: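 Viability is taken from cellular ATP content, measured by luciferase luminescence in the same wells after the beta-lactamase ratio read. Cells are seeded at 4000 per well and exposed to DMSO-dissolved compounds, diluted 217-fold, for 16 h.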

Chain of Cellular tumor antigen p53 (Homo sapiens) (P04637 whole entry, looked up): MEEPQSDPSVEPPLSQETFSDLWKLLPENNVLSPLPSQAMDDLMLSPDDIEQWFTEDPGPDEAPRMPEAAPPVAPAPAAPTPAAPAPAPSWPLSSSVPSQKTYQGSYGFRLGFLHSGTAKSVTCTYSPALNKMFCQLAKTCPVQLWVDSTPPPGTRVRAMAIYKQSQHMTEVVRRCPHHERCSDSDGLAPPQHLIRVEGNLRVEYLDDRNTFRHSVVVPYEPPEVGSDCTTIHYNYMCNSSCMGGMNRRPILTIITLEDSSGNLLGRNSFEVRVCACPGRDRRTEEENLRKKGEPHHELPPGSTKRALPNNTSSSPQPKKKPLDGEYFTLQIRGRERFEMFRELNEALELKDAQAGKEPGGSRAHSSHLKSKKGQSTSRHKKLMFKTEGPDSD

## CC1(C)NC(=O)NC1=O
[1]
  outcome: inactive
[2]
  outcome: inactive
[3]
  outcome: inactive
[4]
  outcome: inactive
[5]
  outcome: inactive
[6]
  outcome: inactive

## CC(=O)OCCOCCOCCOC(C)=O
[1]
  outcome: inactive
[2]
  outcome: inactive
[3]
  outcome: inactive
[4]
  outcome: inactive
[7]
  outcome: inactive
[5]
  outcome: inactive
[6]
  outcome: inactive

## COc1cccc2c1C(=O)c1c(O)c3c(c(O)c1C2=O)C[C@@](O)(C(=O)CO)C[C@@H]3O[C@H]1C[C@H](N)[C@H](O)[C@H](C)O1
[1]
  AC50: 211 nM (active) and 437 nM (active)

## O=C(O)Cc1ccccc1Nc1c(Cl)cccc1Cl
[1]
  AC50: 71.7 µM (active)
  outcome: inactive
[2]
  AC50: 30.6 µM (active)
[3]
  outcome: inactive
[8]
  outcome: inactive
[4]
  outcome: inactive
[7]
  outcome: inactive
[5]
  outcome: inactive
[6]
  outcome: inactive

## COCCOC[C@H](CC1(C(=O)NC2CCC(C(=O)O)CC2)CCCC1)C(=O)Oc1ccc2c(c1)CCC2 (stereo not given in full)
[1]
  outcome: inactive
[2]
  outcome: inactive
[3]
  outcome: inactive
[8]
  outcome: inactive
[4]
  outcome: inactive
[7]
  outcome: inactive
[5]
  outcome: inactive
[6]
  outcome: inactive
[9]
  outcome: inactive

## Cc1cccc(Nc2cc(Cl)nc(SCC(=O)O)n2)c1C
[1]
  outcome: inactive
[2]
  outcome: inactive
[3]
  outcome: inactive
[4]
  outcome: inactive
[7]
  outcome: inactive
[5]
  outcome: inactive
[6]
  outcome: inactive
[9]
  outcome: inactive

## Cc1nc(C)nc(N2C[C@@H](C)N(c3ccnc([C@@H](C)O)n3)[C@@H](C)C2)n1
[10]
  outcome: inactive
[2]
  outcome: inactive
[3]
  outcome: inactive
[4]
  outcome: inactive
[7]
  outcome: inactive
[5]
  outcome: inactive
[6]
  outcome: inactive
[9]
  outcome: inactive

## CCCCCCC(=O)OCC
[1]
  outcome: inactive
[2]
  outcome: inactive
[8]
  outcome: inactive
[4]
  outcome: inactive
[7]
  outcome: inactive
[6]
  outcome: inactive

## CCCCCCCCCCCCCCCCCC(=O)O
[2]
  outcome: inactive
[3]
  outcome: inactive
[8]
  outcome: inactive
[4]
  outcome: inactive
[7]
  outcome: inactive
[5]
  outcome: inactive
[6]
  outcome: inactive
[9]
  outcome: inactive

## CCCCN(CCCC)CCCC
[2]
  outcome: inactive
[3]
  outcome: inactive
[7]
  outcome: inactive
[5]
  outcome: inactive
[6]
  outcome: inactive

## NCC1(Cc2noc(=O)[nH]2)CCCCC1
[1]
  outcome: inactive
[2]
  outcome: inactive
[3]
  outcome: inactive
[4]
  outcome: inactive
[7]
  outcome: inactive
[5]
  outcome: inactive
[9]
  outcome: inactive

## FC(F)(F)C(F)(F)C(F)(F)C(F)(F)C(F)(F)C(F)(F)CCI
[2]
  outcome: inactive
[3]
  outcome: inactive
[4]
  outcome: inactive
[7]
  outcome: inactive
[5]
  outcome: inactive
[9]
  outcome: inactive

## CCCCc1ccc2c(n1)[C@@H](c1ccc(OC)cc1C[C@H](C)C(=O)O)[C@H](C(=O)O)[C@H]2c1ccc2c(c1)OCO2
[2]
  outcome: inactive
[3]
  outcome: inactive
[4]
  outcome: inactive
[7]
  outcome: inactive
[5]
  outcome: inactive

## CCCCCCCCCCCCCCCC
[2]
  outcome: inactive
[3]
  outcome: inactive
[8]
  outcome: inactive
[4]
  outcome: inactive
[7]
  outcome: inactive
[5]
  outcome: inactive
[6]
  outcome: inactive
[9]
  outcome: inactive

## COc1ccc(C)cc1N
[1]
  outcome: inactive
[2]
  outcome: inactive
[3]
  outcome: inactive
[7]
  outcome: inactive
[5]
  outcome: inactive
[6]
  outcome: inactive

## CCCCOC(=O)CCCCCCCCC(=O)OCCCC
[1]
  outcome: inactive
[2]
  outcome: inactive
[3]
  outcome: inactive
[4]
  outcome: inactive
[7]
  outcome: inactive
[5]
  outcome: inactive
[6]
  outcome: inactive

## CC(=O)C(C)=CC1C(C)=CCCC1(C)C (stereo not given)
[10]
  outcome: inactive
[2]
  outcome: inactive
[8]
  outcome: inactive
[4]
  outcome: inactive
[7]
  outcome: inactive
[6]
  outcome: inactive

## NC(=O)Cn1c(=O)cc(CCN2CCN(c3nccc4sccc34)CC2)c2ccc(F)cc21
[2]
  outcome: inactive
[3]
  outcome: inactive
[8]
  outcome: inactive
[4]
  outcome: inactive
[7]
  outcome: inactive
[5]
  outcome: inactive
[6]
  outcome: inactive

## NCCO
[1]
  outcome: inactive
[2]
  outcome: inactive
[3]
  outcome: inactive
[4]
  outcome: inactive
[7]
  outcome: inactive
[5]
  outcome: inactive
[9]
  outcome: inactive

## COc1cc(S(=O)(=O)O)c(C)cc1N=Nc1c(O)ccc2cc(S(=O)(=O)O)ccc12
[1]
  outcome: inactive
[2]
  outcome: inactive
[3]
  outcome: inactive
[4]
  outcome: inactive
[7]
  outcome: inactive
[5]
  outcome: inactive
[6]
  outcome: inactive

## CC(CO)OC(C)CO (stereo not given) (tested in a mixture with another compound)
[2]
  outcome: inactive
[3]
  outcome: inactive
[4]
  outcome: inactive
[7]
  outcome: inactive
[6]
  outcome: inactive
[9]
  outcome: inactive

## Cc1ccc(C)c(O)c1C
[1]
  outcome: inactive
[2]
  outcome: inactive
[3]
  outcome: inactive
[4]
  outcome: inactive
[7]
  outcome: inactive
[5]
  outcome: inactive

## CCCCCC(=O)O
[1]
  outcome: inactive
[2]
  outcome: inactive
[3]
  outcome: inactive
[4]
  outcome: inactive
[7]
  outcome: inactive
[5]
  outcome: inactive
[6]
  outcome: inactive

## CCCCCCCCCCC
[1]
  outcome: inactive
[2]
  outcome: inactive
[3]
  outcome: inactive
[4]
  outcome: inactive
[7]
  outcome: inactive
[5]
  outcome: inactive
[6]
  outcome: inactive
[9]
  outcome: inactive

## C[C@]12C=CC(=O)C=C1CC[C@@H]1[C@@H]2C(=O)C[C@@]2(C)[C@H]1CC[C@]2(O)C(=O)CO
[10]
  outcome: inactive
[2]
  outcome: inactive
[3]
  outcome: inactive
[4]
  outcome: inactive
[7]
  outcome: inactive
[5]
  outcome: inactive
[6]
  outcome: inactive

## C[Si]1(C)O[Si](C)(C)O[Si](C)(C)O[Si](C)(C)O1
[1]
  outcome: inactive
[2]
  outcome: inactive
[3]
  outcome: inactive
[8]
  outcome: inactive
[4]
  outcome: inactive
[7]
  outcome: inactive
[5]
  outcome: inactive
[6]
  outcome: inactive
